17 compounds from PubChem BioAssay (NCATS) can be followed below.

A number with no mark means an inactive call. Results filed as inconclusive are left out. Where a call stands in place of a potency, no number is given. Activity calls are given as the source filed them. Unless noted, calls come from the whole dose curve; as a rule, active = well fitted curve in the direction sought with a large enough effect; inconclusive = small, poorly fitted or top-dose-only effect, or another doubt; inactive = no such curve, though single readings can be large; an effect the other way counts as inactive or inconclusive.

Chain of Ubiquitin carboxyl-terminal hydrolase 1 (Homo sapiens) (O94782 whole entry, looked up): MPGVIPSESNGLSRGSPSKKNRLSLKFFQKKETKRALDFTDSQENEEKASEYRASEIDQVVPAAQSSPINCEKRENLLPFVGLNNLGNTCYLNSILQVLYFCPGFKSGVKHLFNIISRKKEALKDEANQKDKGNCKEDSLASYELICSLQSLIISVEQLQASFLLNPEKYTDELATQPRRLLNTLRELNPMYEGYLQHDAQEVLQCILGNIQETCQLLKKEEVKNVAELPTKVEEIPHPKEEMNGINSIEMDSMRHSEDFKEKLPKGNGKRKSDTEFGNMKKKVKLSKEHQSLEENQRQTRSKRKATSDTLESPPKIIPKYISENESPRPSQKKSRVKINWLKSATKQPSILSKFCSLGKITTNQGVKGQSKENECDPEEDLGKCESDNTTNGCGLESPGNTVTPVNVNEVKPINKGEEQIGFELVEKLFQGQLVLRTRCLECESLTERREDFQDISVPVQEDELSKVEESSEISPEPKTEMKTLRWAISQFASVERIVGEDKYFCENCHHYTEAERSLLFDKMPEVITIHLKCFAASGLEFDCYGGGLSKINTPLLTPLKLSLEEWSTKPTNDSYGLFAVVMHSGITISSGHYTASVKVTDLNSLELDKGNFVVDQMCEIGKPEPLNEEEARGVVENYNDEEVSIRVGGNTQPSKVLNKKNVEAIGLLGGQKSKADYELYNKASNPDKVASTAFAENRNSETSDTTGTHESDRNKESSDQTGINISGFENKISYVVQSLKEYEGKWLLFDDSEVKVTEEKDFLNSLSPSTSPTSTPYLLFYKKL
Chain of RecQ-like DNA helicase BLM (Homo sapiens) (P54132 whole entry, looked up): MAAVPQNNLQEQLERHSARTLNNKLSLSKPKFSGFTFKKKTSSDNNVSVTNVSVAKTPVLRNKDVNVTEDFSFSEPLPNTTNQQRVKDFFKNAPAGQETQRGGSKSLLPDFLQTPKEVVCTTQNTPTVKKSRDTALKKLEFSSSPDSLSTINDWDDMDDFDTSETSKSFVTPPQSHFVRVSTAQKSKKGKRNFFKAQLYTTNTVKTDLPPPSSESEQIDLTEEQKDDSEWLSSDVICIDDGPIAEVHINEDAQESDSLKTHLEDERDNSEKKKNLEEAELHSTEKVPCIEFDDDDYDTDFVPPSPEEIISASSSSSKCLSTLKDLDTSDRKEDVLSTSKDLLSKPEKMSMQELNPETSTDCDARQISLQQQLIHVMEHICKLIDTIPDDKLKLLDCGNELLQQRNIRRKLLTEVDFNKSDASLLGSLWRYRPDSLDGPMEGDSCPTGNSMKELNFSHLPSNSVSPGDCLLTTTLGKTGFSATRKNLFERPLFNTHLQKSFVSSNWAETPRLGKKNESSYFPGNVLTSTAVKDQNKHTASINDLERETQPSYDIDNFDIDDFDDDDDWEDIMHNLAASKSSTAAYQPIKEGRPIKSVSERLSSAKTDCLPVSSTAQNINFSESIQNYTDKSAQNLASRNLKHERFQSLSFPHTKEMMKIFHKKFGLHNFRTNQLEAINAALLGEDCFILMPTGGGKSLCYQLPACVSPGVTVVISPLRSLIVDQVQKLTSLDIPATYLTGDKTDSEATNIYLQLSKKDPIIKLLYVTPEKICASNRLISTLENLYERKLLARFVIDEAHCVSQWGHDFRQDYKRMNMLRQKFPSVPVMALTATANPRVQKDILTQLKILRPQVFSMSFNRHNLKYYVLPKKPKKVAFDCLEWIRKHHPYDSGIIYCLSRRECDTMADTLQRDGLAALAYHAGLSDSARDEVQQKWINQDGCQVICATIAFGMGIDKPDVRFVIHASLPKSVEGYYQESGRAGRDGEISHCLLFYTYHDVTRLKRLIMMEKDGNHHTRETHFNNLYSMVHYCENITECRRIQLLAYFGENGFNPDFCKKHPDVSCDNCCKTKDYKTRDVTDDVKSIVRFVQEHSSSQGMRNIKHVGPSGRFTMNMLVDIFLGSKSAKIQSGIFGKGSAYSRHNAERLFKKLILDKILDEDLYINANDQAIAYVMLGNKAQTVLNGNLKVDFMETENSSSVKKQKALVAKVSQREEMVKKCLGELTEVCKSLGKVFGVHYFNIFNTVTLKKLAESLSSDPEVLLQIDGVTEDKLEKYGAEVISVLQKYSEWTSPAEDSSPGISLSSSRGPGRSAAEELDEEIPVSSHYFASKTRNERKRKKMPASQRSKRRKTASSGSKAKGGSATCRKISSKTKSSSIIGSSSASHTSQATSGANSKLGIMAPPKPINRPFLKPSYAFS
Chain of Galactokinase (Homo sapiens) (P51570 whole entry, looked up): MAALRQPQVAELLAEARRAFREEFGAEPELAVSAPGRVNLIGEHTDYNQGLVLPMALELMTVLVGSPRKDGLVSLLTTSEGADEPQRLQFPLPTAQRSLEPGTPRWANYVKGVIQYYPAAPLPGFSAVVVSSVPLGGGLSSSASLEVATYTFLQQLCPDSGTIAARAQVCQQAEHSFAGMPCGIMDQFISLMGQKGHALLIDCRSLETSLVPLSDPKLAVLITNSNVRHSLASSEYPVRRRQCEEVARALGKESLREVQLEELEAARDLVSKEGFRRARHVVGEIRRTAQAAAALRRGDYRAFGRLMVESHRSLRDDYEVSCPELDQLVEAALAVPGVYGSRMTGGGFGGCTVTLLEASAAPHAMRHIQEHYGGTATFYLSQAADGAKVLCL
Chain of DNA dC->dU-editing enzyme APOBEC-3G (Homo sapiens) (Q9HC16 whole entry, looked up): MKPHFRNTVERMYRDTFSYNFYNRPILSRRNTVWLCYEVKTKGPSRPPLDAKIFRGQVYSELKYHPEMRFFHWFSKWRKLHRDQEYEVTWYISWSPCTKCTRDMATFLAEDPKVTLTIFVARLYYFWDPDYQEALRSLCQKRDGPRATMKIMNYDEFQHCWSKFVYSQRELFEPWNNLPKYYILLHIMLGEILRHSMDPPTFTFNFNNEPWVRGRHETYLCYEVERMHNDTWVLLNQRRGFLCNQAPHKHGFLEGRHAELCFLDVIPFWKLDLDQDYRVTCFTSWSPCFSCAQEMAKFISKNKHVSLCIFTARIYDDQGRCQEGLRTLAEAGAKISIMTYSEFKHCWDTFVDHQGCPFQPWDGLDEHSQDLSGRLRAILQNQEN

One assay has as its target RecQ-like DNA helicase BLM (Homo sapiens) (UniProt P54132). As to the kind of experiment: qHTS Validation Assay for Inhibitors of Bloom's syndrome helicase (BLM) (AID 2364). Conditions: BLM helicase DNA unwinding, fluorescence, in vitro; series mostly up to 57.1 µM. An outline of the steps: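 BLM 50 nM in 25 mM Tris-HCl pH 8.0, 5 mM NaCl, 2 mM MgCl2, 1 mM DTT, 0.01% Tween-20, 2.5 ug/ml poly(dI-dC); 15 min cpd preinc, RT. Start: 200 nM forked DNA + 2 mM ATP (final). TAMRA read, 2 reads 2 h apart.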
On the technique in general: In qHTS, concentration-response curves come from the screen itself.
Turning to `C[C@@H]1O[C@@H](O[C@H]2C[C@@H](O)[C@]3(CO)[C@@H]4C(CC[C@]3(O)C2)[C@@]2(O)CC[C@H](C3=CC(=O)OC3)[C@@]2(C)C[C@H]4O)[C@H](O)[C@H](O)[C@H]1O` (some centres not stated), the Potency entry was “inactive”.
For `COc1ccc2[nH]cc(CCN(C)C)c2c1`, the Potency entry is “inactive”.
For the compound `COc1cc(CCN)ccc1O`, the Potency entry was “inactive”.
On the same count and under the same terms, next, `C[N+]1(C)CCc2cc3c(cc2C1C1OC(=O)c2c1ccc1c2OCO1)OCO3` (configuration not stated): “inactive”.

Tested on in another assay: not listed separately
Description: Validation screen for inhibitors of Lassa infection (AID 463096; calls by dose curve; note: potency is the fitted concentration of half-maximal effect). Particulars: Lassa virus infection, cell-based; series mostly up to 46.1 µM.
Take `C[C@@H]1O[C@@H](O[C@H]2C[C@@H](O)[C@]3(CO)[C@@H]4C(CC[C@]3(O)C2)[C@@]2(O)CC[C@H](C3=CC(=O)OC3)[C@@]2(C)C[C@H]4O)[C@H](O)[C@H](O)[C@H]1O` (some centres not stated): the Potency is 100 nM (active).
In the case of `COc1ccc2[nH]cc(CCN(C)C)c2c1`, the Potency entry was “inactive”.
For the compound `COc1cc(CCN)ccc1O`, the Potency entry is “inactive”.
Consider `C[N+]1(C)CCc2cc3c(cc2C1C1OC(=O)c2c1ccc1c2OCO1)OCO3` (configuration not stated), for which the Potency entry was “inactive”.

Tested on in the next assay: not listed separately
As to the kind of experiment: Validation screen for small molecules that induce DNA re-replication in MCF 10A normal breast cells (AID 463097). Note: nearly all actives have a fitted effect of over 60% in size. Conditions: MCF 10A cells, DNA re-replication phenotype imaging; series mostly up to 46.1 µM. An outline of the steps: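 Following 48 hr compound incubation (37 C, 5% CO2), MCF 10A cells receive Hoechst for 40 min at 37 C. Nuclei are then scanned (excitation 405 nm, emission 500-530 nm) for total fluorescence intensity.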
Turning to `COc1ccc2[nH]cc(CCN(C)C)c2c1`, the Potency entry was “inactive”.
Turning to `COc1cc(CCN)ccc1O`, the Potency result is “inactive”.
For the compound `C[N+]1(C)CCc2cc3c(cc2C1C1OC(=O)c2c1ccc1c2OCO1)OCO3` (configuration not stated), the Potency result is “inactive”.
Turning to `COc1ccc(CCN)cc1O`, the Potency entry is “inactive”.

Tested on in a further assay: not listed separately
Description: Quantitative high throughput screen for delayed death inhibitors of the malarial parasite plastid, 96 hour incubation (AID 488745). Note: nearly all actives have a fitted effect of over 70% in size. Conditions: Plasmodium falciparum growth; series mostly up to 28.7 µM. An outline of the steps:
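Decreased firefly luciferase luminescence indicates inhibited growth of reporter-integrated P. falciparum after two generations (96 h, 37 C, 5% CO2). Infected erythrocytes at 0.1% parasitemia, 2% hematocrit, in Albumax-supplemented RPMI 1640.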
Regarding `COc1ccc2[nH]cc(CCN(C)C)c2c1`, the Potency entry is “inactive”.
As for `COc1cc(CCN)ccc1O`, the Potency result was “inactive”.
Consider `COc1ccc(CCN)cc1O`, for which the Potency result was “inactive”.

Tested on in another assay: not listed separately
As to the kind of experiment: Quantitative high throughput screen for delayed death inhibitors of the malarial parasite plastid, 48 hour incubation (AID 488752). Note: nearly all actives have a fitted effect of over 65% in size. Conditions: Plasmodium falciparum growth; series mostly up to 28.7 µM. An outline of the steps: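 One-generation (48 h) growth assay: a decrease in luciferase signal from an integrated reporter in P. falciparum-infected red cells (0.1% parasitemia, 2% hematocrit) after compound exposure at 37 C indicates parasite inhibition.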
With `COc1ccc2[nH]cc(CCN(C)C)c2c1`, the Potency entry was “inactive”.
Still for that read-out and setting: next, `COc1cc(CCN)ccc1O`: “inactive”; `C[N+]1(C)CCc2cc3c(cc2C1C1OC(=O)c2c1ccc1c2OCO1)OCO3` (configuration not stated): “inactive”.
Still for that read-out and setting: with `COc1ccc(CCN)cc1O` the entry was “inactive”.

For a further assay, the target named is M-phase phosphoprotein 8 (Homo sapiens) (UniProt Q99549). Description: qHTS Validation Assay for Inhibitors for MPP8 Chromodomain Interactions with Methylated Histone Tails (AID 488949).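 Note: AlphaScreen signal from MPP8 chromodomain bound to biotinylated H3K9me3 peptide; top concentration of the series differs between compounds; nearly all actives have a fitted effect of over 55% in size.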 Particulars: AlphaScreen MPP8 binding to H3K9me3 peptide; series mostly up to 114 µM. The method, boiled down: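 Chemiluminescent proximity assay: histidine-tag capture via nickel acceptor beads, biotin peptide via streptavidin donor beads. Protein and peptide each at 50 nM, pH 7.4, with 30 min incubations at room temperature for complex formation, compound exposure and bead binding.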
Chain of M-phase phosphoprotein 8 (Homo sapiens) (Q99549 whole entry, looked up): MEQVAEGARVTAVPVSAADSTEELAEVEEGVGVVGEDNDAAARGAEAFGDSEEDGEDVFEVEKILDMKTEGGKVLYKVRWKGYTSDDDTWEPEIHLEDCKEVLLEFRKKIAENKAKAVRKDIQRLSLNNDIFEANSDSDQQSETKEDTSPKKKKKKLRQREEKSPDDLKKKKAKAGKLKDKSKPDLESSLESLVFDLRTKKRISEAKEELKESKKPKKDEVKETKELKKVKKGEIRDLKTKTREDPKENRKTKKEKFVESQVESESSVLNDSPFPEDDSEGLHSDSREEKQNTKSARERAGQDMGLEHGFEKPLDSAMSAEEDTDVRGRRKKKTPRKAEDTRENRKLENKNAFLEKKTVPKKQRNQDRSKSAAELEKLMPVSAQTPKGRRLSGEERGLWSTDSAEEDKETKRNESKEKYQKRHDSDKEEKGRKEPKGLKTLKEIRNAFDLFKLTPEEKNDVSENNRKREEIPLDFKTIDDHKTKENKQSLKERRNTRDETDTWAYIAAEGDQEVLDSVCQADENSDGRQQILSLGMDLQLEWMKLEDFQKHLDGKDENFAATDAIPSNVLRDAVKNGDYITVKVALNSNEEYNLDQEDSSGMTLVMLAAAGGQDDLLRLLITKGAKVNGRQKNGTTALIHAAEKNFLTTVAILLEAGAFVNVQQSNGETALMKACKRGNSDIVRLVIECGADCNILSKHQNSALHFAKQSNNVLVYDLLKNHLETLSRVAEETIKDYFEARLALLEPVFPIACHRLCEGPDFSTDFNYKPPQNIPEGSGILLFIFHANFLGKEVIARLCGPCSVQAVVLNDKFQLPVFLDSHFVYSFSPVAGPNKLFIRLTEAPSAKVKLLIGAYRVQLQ
As for `COc1ccc2[nH]cc(CCN(C)C)c2c1`, the Potency result is “inactive”.
Still for that read-out and setting: with `COc1cc(CCN)ccc1O` the entry was “inactive”; with `C[N+]1(C)CCc2cc3c(cc2C1C1OC(=O)c2c1ccc1c2OCO1)OCO3` (configuration not stated), “inactive”; with `COc1ccc(CCN)cc1O`, “inactive”.

The target of the next assay is Thyrotropin receptor (Homo sapiens) (UniProt P16473). As to the kind of experiment: qHTS Assay for Antagonists of the Thyroid Stimulating Hormone Receptor (AID 488980). Particulars: TSHR-expressing cells, cAMP antagonist read-out; series mostly up to 57.5 µM. The method, boiled down: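 Inhibition of TSH-stimulated cAMP accumulation was quantified by homogeneous time-resolved FRET in TSHR-transfected HEK293 cells. Agonist: TSH, 4 nM final (EC80).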
Chain of Thyrotropin receptor (Homo sapiens) (P16473 whole entry, looked up): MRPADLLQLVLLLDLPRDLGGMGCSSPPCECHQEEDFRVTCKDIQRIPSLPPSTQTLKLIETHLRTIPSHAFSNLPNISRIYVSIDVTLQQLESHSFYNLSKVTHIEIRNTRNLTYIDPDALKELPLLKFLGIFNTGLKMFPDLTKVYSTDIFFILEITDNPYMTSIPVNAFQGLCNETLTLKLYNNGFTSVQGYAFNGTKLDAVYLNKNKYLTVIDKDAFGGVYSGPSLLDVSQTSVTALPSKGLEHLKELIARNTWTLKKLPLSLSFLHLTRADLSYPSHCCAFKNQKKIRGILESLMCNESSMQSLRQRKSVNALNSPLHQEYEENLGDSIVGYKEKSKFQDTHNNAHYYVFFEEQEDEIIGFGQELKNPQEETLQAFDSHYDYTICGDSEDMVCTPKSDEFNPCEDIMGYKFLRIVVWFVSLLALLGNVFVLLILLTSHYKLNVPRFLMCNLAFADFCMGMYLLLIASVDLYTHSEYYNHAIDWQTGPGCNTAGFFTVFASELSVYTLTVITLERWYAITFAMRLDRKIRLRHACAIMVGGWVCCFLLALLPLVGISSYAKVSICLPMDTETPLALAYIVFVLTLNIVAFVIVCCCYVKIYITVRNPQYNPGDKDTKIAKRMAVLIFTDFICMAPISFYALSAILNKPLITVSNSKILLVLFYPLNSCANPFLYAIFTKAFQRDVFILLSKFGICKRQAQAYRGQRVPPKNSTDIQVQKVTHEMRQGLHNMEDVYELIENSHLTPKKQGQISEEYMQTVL
As for `COc1ccc2[nH]cc(CCN(C)C)c2c1`, the result was inactive.
For the compound `COc1cc(CCN)ccc1O`, the outcome was inactive.
On to `C[N+]1(C)CCc2cc3c(cc2C1C1OC(=O)c2c1ccc1c2OCO1)OCO3` (configuration not stated), for which the outcome was inactive.
For the compound `COc1ccc(CCN)cc1O`, the outcome was inactive.

In another assay the target is Thyrotropin-releasing hormone receptor (Homo sapiens) (UniProt P34981). Description: qHTS for Small Molecule Agonists and Allosteric Enhancers of Human TRH Receptor: Validation Screen for Agonists (AID 493127;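 active = calcium activation more than 3 SD above the typical response in the agonist read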;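 note: intracellular calcium rise by fluo-8 fluorescence before TRH EC20 addition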). Particulars: TRH receptor agonist cell assay; at 2 µM; active compounds read high. The method, boiled down: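 Compound-evoked intracellular calcium release in fluo-8-loaded TRHR cells, read kinetically on FDSS (Ex 480/Em 530, 1 s/cycle) after 23 nL pintool transfer. Agonist phase preceded 10 nM TRH EC20 addition.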
Chain of Thyrotropin-releasing hormone receptor (Homo sapiens) (P34981 whole entry, looked up): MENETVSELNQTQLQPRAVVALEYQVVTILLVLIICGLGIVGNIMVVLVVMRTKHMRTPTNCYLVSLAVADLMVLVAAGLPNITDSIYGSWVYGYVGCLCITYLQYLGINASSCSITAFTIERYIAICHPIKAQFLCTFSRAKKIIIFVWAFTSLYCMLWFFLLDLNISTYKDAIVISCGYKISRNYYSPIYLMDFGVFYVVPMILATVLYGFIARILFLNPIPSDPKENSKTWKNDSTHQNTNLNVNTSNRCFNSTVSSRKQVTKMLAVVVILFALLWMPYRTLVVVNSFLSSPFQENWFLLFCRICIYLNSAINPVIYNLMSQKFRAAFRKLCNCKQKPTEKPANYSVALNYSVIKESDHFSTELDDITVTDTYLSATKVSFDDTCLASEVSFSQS
For the compound `C[C@@H]1O[C@@H](O[C@H]2C[C@@H](O)[C@]3(CO)[C@@H]4C(CC[C@]3(O)C2)[C@@]2(O)CC[C@H](C3=CC(=O)OC3)[C@@]2(C)C[C@H]4O)[C@H](O)[C@H](O)[C@H]1O` (some centres not stated), the activation was 0.375%.
For `COc1ccc2[nH]cc(CCN(C)C)c2c1`, the activation is 0.688%.
In the case of `COc1cc(CCN)ccc1O`, the activation was -0.312%.
Take `C[N+]1(C)CCc2cc3c(cc2C1C1OC(=O)c2c1ccc1c2OCO1)OCO3` (configuration not stated): the activation was 0.938%.
As for `COc1ccc(CCN)cc1O`, the activation was 1.06%.

In another assay the target is Galactokinase (Homo sapiens) (UniProt P51570). Description: qHTS Validation Assay for Inhibitors of Human Galactokinase (GALK) (AID 493189). Conditions: purified human GALK enzyme activity, qHTS 7-point titration; series mostly up to 57.5 µM. The method, boiled down:
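Enzyme activity is inferred from ATP consumption: human GALK phosphorylates galactose (100 uM) using 35 uM ATP for 1 h at room temperature, and luciferase-based Kinase-Glo Plus reports unconsumed ATP.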
`C[C@@H]1O[C@@H](O[C@H]2C[C@@H](O)[C@]3(CO)[C@@H]4C(CC[C@]3(O)C2)[C@@]2(O)CC[C@H](C3=CC(=O)OC3)[C@@]2(C)C[C@H]4O)[C@H](O)[C@H](O)[C@H]1O` (some centres not stated): the compound was classed as inactive.
Still for that read-out and setting: with `COc1ccc2[nH]cc(CCN(C)C)c2c1` the entry was “inactive”.
Still for that read-out and setting: next, `COc1cc(CCN)ccc1O`: “inactive”.
For `C[N+]1(C)CCc2cc3c(cc2C1C1OC(=O)c2c1ccc1c2OCO1)OCO3` (configuration not stated), the result was inactive.
Consider `COc1ccc(CCN)cc1O`, for which the call was inactive.

Tested on in a further assay: not listed separately
As to the kind of experiment: Validation screen for small molecules that induce DNA re-replication in SW480 colon adenocarcinoma cells (AID 504364). Conditions: DNA re-replication phenotype (high-content imaging); series mostly up to 46.1 µM. The method, boiled down: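 Image-based DNA content read-out: Hoechst stain 40 min, total nuclear fluorescence intensity (ex 405 nm, em 500-530 nm) after 48 h compound exposure of 250 SW480 cells/well at 37 C, 5% CO2, versus DMSO vehicle.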
As for `COc1ccc2[nH]cc(CCN(C)C)c2c1`, the Potency entry is “inactive”.
As to `COc1cc(CCN)ccc1O`, the Potency entry is “inactive”.
In the case of `C[N+]1(C)CCc2cc3c(cc2C1C1OC(=O)c2c1ccc1c2OCO1)OCO3` (configuration not stated), the Potency entry is “inactive”.
For `COc1ccc(CCN)cc1O`, the Potency result is “inactive”.

The next assay deals with Ubiquitin carboxyl-terminal hydrolase 1 (Homo sapiens) (UniProt O94782). Description: Inhibitors of USP1/UAF1: Pilot qHTS (AID 504865).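 Note: rhodamine fluorescence freed from ubiquitin-rhodamine substrate followed over time; top concentration of the series differs between compounds; nearly all actives have a fitted effect of over 35% in size.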 Conditions: purified USP1/UAF1, Ub-rhodamine cleavage fluorescence; series mostly up to 114 µM. An outline of the steps:
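Enzyme-free wells gave the negative control, while test wells held 1nM USP1/UAF1 preincubated with compound for 15 min at room temperature. Ub-Rho at 150nM final started the reaction, and fluorescence at 480/540 nm was recorded kinetically.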
As for `CCN(CC)CCO[C@H]1CC[C@@]2(C)C(=CC[C@@H]3[C@H]2CC[C@]2(C)C(=O)CC[C@H]32)C1`, the Potency entry is “inactive”.
On the same count and under the same terms, with `C=CCN1C[C@H](C)N([C@H](c2ccc(C(=O)N(CC)CC)cc2)c2cccc(O)c2)C[C@H]1C` the entry was “inactive”; with `CN1CC[C@@H]2CN3CCc4cccc(c43)[C@H]2C1`, “inactive”; with `O[C@@H]1[C@H](O)[C@H]2[C@@H](O)CCN2C[C@@H]1O`, “inactive”.
As to `N[C@@H](Cn1ccc(=O)n(Cc2ccc(C(=O)O)cc2)c1=O)C(=O)O`, the Potency entry is “inactive”.
With `Clc1ccc(C2=CCC[C@H]3CC[C@@H]2N3)cn1`, the Potency entry was “inactive”.
Still for that read-out and setting: next, `Cn1cc(C(=O)C(=O)N[C@H]2CN3CCC2CC3)c2ccccc21`: “inactive”.
On the same count and under the same terms, next, `Fc1ccc(C(OCCN2CCN(C/C=C\c3ccccc3)CC2)c2ccc(F)cc2)cc1`: “inactive”.

A further assay has as its target DNA dC->dU-editing enzyme APOBEC-3G (Homo sapiens) (UniProt Q9HC16). As to the kind of experiment: qHTS for inhibitors of Vif-A3G interactions: Validation (AID 588379). Particulars: Vif-A3G protein interaction assay; series mostly up to 46.1 µM. The method, boiled down:
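Yellow fluorescence (Ex 488, Em 500-530) of Vif-coexpressing HeLa A3G-eYFP cells, scanned by Acumen cytometer, reports blocked A3G degradation. Cells plated at 700/well overnight at 37 deg C before compound addition, then a further overnight compound incubation at 37 deg C.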
As for `N[C@@H](CCCCP(=O)(O)O)C(=O)O`, the Potency entry was “inactive”.
With `CCN(CC)CCO[C@H]1CC[C@@]2(C)C(=CC[C@@H]3[C@H]2CC[C@]2(C)C(=O)CC[C@H]32)C1`, the Potency entry is “inactive”.
Take `C[C@@H]1O[C@@H](O[C@H]2C[C@@H](O)[C@]3(CO)[C@@H]4C(CC[C@]3(O)C2)[C@@]2(O)CC[C@H](C3=CC(=O)OC3)[C@@]2(C)C[C@H]4O)[C@H](O)[C@H](O)[C@H]1O` (some centres not stated): the Potency result was “inactive”.
Consider `C=CCN1C[C@H](C)N([C@H](c2ccc(C(=O)N(CC)CC)cc2)c2cccc(O)c2)C[C@H]1C`, for which the Potency result was “inactive”.
For the compound `CN1CC[C@@H]2CN3CCc4cccc(c43)[C@H]2C1`, the Potency entry was “inactive”.
Take `O[C@@H]1[C@H](O)[C@H]2[C@@H](O)CCN2C[C@@H]1O`: the Potency entry was “inactive”.
For the compound `N[C@@H](Cn1ccc(=O)n(Cc2ccc(C(=O)O)cc2)c1=O)C(=O)O`, the Potency result is “inactive”.
For the compound `N[C@H](CP(=O)(O)O)C(=O)O`, the Potency result is “inactive”.
As for `Clc1ccc(C2=CCC[C@H]3CC[C@@H]2N3)cn1`, the Potency entry is “inactive”.
Still for that read-out and setting: with `Cn1cc(C(=O)C(=O)N[C@H]2CN3CCC2CC3)c2ccccc21` the entry was “inactive”; with `O=C1NCN(c2ccccc2)C12CCN(C[C@H]1COc3ccccc3O1)CC2`, “inactive”; with `Fc1ccc(C(OCCN2CCN(C/C=C\c3ccccc3)CC2)c2ccc(F)cc2)cc1`, “inactive”.
In the case of `CNc1ccc2oc(C[C@H]3O[C@]4(CC[C@H]3C)O[C@H]([C@H](C)C(=O)c3ccc[nH]3)[C@H](C)C[C@H]4C)nc2c1C(=O)O`, the Potency result was “inactive”.
